# Assay results as given in PubChem BioAssay.
# “And” between values parts separate entries of the source, which are not always exact repeats. Equal values may be shown once. The source made the active and inactive calls. Unless noted, how the calls were made is not given here.
# Key:
# [1] = HepG2 liver cancer cell viability effects, profiling panel, resazurin fluorescence, 24 h, PK04 Diversity Set (AID 1172); conditions: higher = more signal; further: test concentration not given here
# [2] = basal S. cerevisiae growth modulation, no modifier, primary screen, OD600, strain BY4716, 24 h, basal condition (AID 1173); conditions: OD600, 24 h, higher = more signal, called active from +8 up or from −8 down
# [3] = MM1S myeloma cell viability, profiling panel, resazurin fluorescence, basal, 24 h, PK04 Diversity Set (AID 1174); conditions: higher = more signal, called active from +8 up or from −8 down;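 further: MM1S multiple myeloma cell line; test concentration not given here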
# [4] = molecular target: Dihydroorotate dehydrogenase (quinone), mitochondrial (Plasmodium falciparum (isolate 3D7)) (UniProt Q08210); assay: PfDHODH enzyme inhibitors, primary screen, biochemical, C-terminal His tag, absorbance 600 nm (AID 1175); conditions: DCIP absorbance 600 nm, higher = more signal, called active from +8 up or from −8 down;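 further: recombinant parasite enzyme with a five histidine tag at its C terminus; test concentration not given here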
# [5] = P. aeruginosa biofilm formation inhibitors, primary screen, strain PAO1, LB-PBS medium, absorbance 600 nm (AID 1176); further: test concentration not given here; conditions: P. aeruginosa PAO1 growth/biofilm, A600, 12 h; higher = more signal
# [6] = S. cerevisiae RM11-1a growth modifiers, primary screen, strain RM11-1a, OD600, basal, 24 h (AID 1177); conditions: OD600, 24 h, higher = more signal, called active from +8 up or from −8 down;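 further: cultures grown under basal conditions with no added stressor; test concentration not given here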
# [7] = E. coli acrAB mutant growth effects, primary screen, E. coli filamentation inducers, strain DRC39, OD650, 24 h (AID 1178); conditions: higher = more signal, called active from +8 up or from −8 down;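 further: growth measured as culture turbidity by optical density at 650 nm; test concentration not given here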
# [8] = E. coli acrAB mutant growth effects, primary screen, E. coli filamentation inducers, strain DRC39, OD650, 48 h (AID 1179);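 further: screen aims at cell division blockers that make cells filament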; conditions: E. coli DRC39 delta-acrAB growth, higher = more signal, called active from +8 up or from −8 down
# [9] = RPMI8226 myeloma cell viability, profiling panel, resazurin fluorescence, basal, 24 h, PK04 Diversity Set (AID 1180); conditions: higher = more signal;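 further: RPMI8826 multiple myeloma cell line at 5000 cells per well; test concentration not given here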
# [10] = molecular target: E3 ubiquitin-protein ligase XIAP (Homo sapiens) (UniProt P98170); assay: XIAP binders, primary screen, biophysical, small-molecule microarray, fluorescence 635 nm (AID 1181); conditions: small-molecule microarray binding, higher = more signal;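 further: score merges 667 nm emission and signal to noise over triplicate slides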
# Chain of E3 ubiquitin-protein ligase XIAP (Homo sapiens) (P98170 whole entry, looked up): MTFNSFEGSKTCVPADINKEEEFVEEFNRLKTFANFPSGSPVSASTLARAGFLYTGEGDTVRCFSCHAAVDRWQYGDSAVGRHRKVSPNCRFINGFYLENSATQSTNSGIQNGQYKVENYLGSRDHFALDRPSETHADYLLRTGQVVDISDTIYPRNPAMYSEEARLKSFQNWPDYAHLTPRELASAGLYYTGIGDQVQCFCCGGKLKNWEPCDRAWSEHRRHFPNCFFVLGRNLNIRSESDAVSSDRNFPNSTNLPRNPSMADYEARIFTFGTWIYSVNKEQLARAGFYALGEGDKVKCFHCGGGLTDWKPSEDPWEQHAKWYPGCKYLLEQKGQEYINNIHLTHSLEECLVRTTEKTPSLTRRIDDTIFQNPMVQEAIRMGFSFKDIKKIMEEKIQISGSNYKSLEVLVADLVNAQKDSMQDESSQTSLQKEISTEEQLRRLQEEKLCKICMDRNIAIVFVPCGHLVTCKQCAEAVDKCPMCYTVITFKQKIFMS
# Chain of Dihydroorotate dehydrogenase (quinone), mitochondrial (Plasmodium falciparum (isolate 3D7)) (Q08210 whole entry, looked up): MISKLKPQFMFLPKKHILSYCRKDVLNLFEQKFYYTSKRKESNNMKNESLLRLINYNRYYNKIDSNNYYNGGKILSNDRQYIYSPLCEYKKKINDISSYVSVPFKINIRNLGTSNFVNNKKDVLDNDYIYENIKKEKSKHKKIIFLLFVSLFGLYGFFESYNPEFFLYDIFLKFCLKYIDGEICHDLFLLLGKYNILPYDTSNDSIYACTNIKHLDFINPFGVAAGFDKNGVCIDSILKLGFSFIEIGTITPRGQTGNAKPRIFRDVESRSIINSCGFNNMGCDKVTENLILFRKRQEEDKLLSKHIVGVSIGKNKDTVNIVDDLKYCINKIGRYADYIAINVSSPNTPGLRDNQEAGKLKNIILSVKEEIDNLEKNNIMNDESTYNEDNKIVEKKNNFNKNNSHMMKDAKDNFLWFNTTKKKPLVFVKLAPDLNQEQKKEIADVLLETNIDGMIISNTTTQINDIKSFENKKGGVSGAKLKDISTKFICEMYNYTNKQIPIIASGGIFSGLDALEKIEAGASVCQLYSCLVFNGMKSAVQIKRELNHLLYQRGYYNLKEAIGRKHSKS
SMILES,z-score [1],z-score [2],z-score [3],composite z-score [4],z-score [5],z-score [6],z-score [7],z-score [8],z-score [9],composite z-score [10]
CC[C@@H]1C(Sc2ccccc2)C(C(=O)O)[C@H](c2ccc(C)cc2)N1S(=O)(=O)c1ccc(C)cc1 (some centres undefined),-0.706 and -0.917,-0.28 (inactive) and -1.3 (inactive),-0.567 (inactive) and 0.0522 (inactive),0.0392 (inactive) and -0.581 (inactive),0.133 (inactive) and 0.257 (inactive),-0.112 (inactive) and -1.09 (inactive),-0.604 (inactive) and -0.627 (inactive),-0.106 (inactive) and 0.575 (inactive),-1.17 and -0.637,0.287 and 0.382
CO[C@@H]1COC(=O)[C@H](Cc2ccccc2)NC(=O)CC=C[C@@H](C)[C@H](OC)COC(=O)[C@@H](C)NC(=O)CC=C[C@H]1C,0.959 and 0.62,-1.78 (inactive) and -1.48 (inactive),1.27 (inactive) and 0.921 (inactive),-0.595 (inactive) and -0.614 (inactive),,-1.34 (inactive) and -1.08 (inactive),0.357 (inactive) and 0.951 (inactive),0.067 (inactive) and 0.74 (inactive),1 and -0.289,-0.203 and -0.192
C=CCN(CCCCC)C(=O)C(c1cccs1)N(C(=O)/C=C\C(=O)O)c1ccc(CCO)cc1 (centres undefined),-0.524 and -0.698,-0.238 (inactive) and -0.173 (inactive),-0.585 (inactive) and -0.372 (inactive),-0.249 (inactive) and -0.533 (inactive),-0.553 (inactive) and -0.621 (inactive),0.741 (inactive) and 0.428 (inactive),0.191 (inactive) and 0.129 (inactive),0.712 (inactive) and 0.685 (inactive),-0.359 and -0.583,-0.346 and -0.138
CC(CO)N1C(=O)[C@@H]2C3C(=O)OCCC=C[C@H]3OC23C=CCN(Cc2ccccc2)C(=O)[C@@H]13 (some centres undefined),0.278 and -0.0236,1.35 (inactive) and -1.28 (inactive),0.533 (inactive) and 0.868 (inactive),0.113 (inactive) and -2.83 (inactive),-1.35 (inactive) and -0.0684 (inactive),1.57 (inactive) and -0.214 (inactive),0.748 (inactive) and 0.632 (inactive),0.453 (inactive) and 0.309 (inactive),0.252 and 0.693,-0.196 and 0.194
C[C@@H](c1ccccc1)N1C(=O)[C@H]2[C@H]3[C@H](O)[C@H](O)CC(=O)[C@@H]3CC[C@H]2C1=O,-0.7,-1.05 (inactive),0.295 (inactive),-1.59 (inactive),0.377 (inactive),-2.9 (inactive),-0.579 (inactive),-0.954 (inactive),-0.62,-0.163
